Screening results as filed in PubChem.
An excerpt weighted towards active compounds, which were near 5.7% of everything screened.
HepG2 tox – HepG2 cytotoxicity, counter-screen for TGF-b inhibitors; HepG2 CAGA-GFP viability, ATP luminescence, 18 h; Potency, µM (top dose mostly 46.1 µM), actives largely listed as cytotoxic; 410,000 compounds, 0.76% hits
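HepG2 CAGA-GFP cells (1000/well, DMEM with 1% FBS) received compound, then TGF-beta at 500 pg/mL final, and were incubated 18 hours at 37 degrees C. Viability was read by CellTiter-Glo luminescence. Media-only wells were set as complete cell-killing and DMSO as no toxicity.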
TGFb inhibitor – blocks TGF-b signaling. HepG2 CAGA-GFP TGF-b/SMAD3 reporter, GFP fluorescence, 18 h; TGF-beta stimulated, 500 pg/mL final. Potency, µM (highest dose often 46.1 µM), hits mostly inhibitors. 410,000 compounds, 1.2% hits; note: nearly all actives have a fitted effect of over 65% in size
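First, reporter cells (HEPG2 CAGA-GFP) rested 2 h at 37 degrees C. Next, compounds were pinned in and TGF-beta added to 500 pg/mL final. After 18 h, GFP was imaged per cell and summed per well.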
S2 tox – viability counter-screen for ATXN expression inhibitors | S2 cells (HEK-293 line with an ATXN2-luciferase reporter) viability, CellTiter-Fluor protease fluorescence, 24 h | Potency, µM (doses to about 56.7 µM), usual class: cytotoxic | 400,000 compounds, 0.49% hits; note: nearly all actives have a fitted effect of over 40% in size
ATXN2 expr inh – ATXN2 expression inhibition; HEK-293 ATXN2-luciferase reporter, luminescence, 24 h; Potency, µM (top dose mostly 57 µM), hits mostly inhibitors; 360,000 compounds, 0.72% hits; AID 1745845; note: nearly all actives have a fitted effect of over 55% in size
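ATXN2-luciferase reporter cells (luciferase flanked by upstream and downstream ATXN2 gene portions) were treated 24 h at 37 °C with compounds at up to 57 uM. SteadyGlo luminescence gave expression; GF-AFC fluorescence gave viability.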
IL-1B inflam inh – inflammasome signaling inhibition, IL-1 beta readout. THP-1 LPS/ATP IL-1B secretion, AlphaLISA, 16 h; hits give low values. activity change, % at 57.5 µM. 360,000 compounds, 4.7% hits. AID 743279; in the data active = activity change below about -50%; inconclusive = mostly about -30% to -49%
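THP-1 cells pretreated 1 hr with compounds (up to 57.5 uM final), then stimulated with LPS (250 ng/mL final) plus ATP (1.25 mM final); secreted IL-1B measured by AlphaLISA after 16 hr, decreased signal indicating inhibition.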
Numbers stand for hits; - = inactive; ? = inconclusive; . = no result given; ! = not active in a repeat; [ ] = dose if it differs, or a comment. Unless noted, calls come from the whole dose curve; as a rule, active = well fitted curve in the direction sought with a large enough effect; inconclusive = small, poorly fitted or top-dose-only effect, or another doubt; inactive = no such curve, though single readings can be large; an effect the other way counts as inactive or inconclusive.

SMILES	HepG2 tox	TGFb inhibitor	S2 tox	ATXN2 expr inh	IL-1B inflam inh
Cn1cc(CN2CCCC(C(=O)c3ccc(-c4ccccc4)cc3)C2)cn1 (centres undefined)	-	-	-	.	-
C[C@@H](N)C(=O)N[C@H]1CCC2C3CC=C4C[C@@H](O)CC[C@]4(C)C3CC[C@@]21C (some centres undefined)	-	-	-	-	-
N#CCc1ccc(OCCCN2CCC(C(O)(c3ccccc3)c3ccccc3)CC2)cc1	.	.	?	-	?
O=C(C1CCN(c2ncnc3c2nc2n3CCCCC2)CC1)N1CCN(c2cccc(Cl)c2)CC1	-	?	18µM	.	?
CCN1CCC(N(Cc2ccc3c(c2)OCO3)C(=O)Nc2cc(Cl)ccc2C(=O)OC)CC1	-	?	16µM	25µM	.
CC1Cn2c(C(=O)NCCc3ccc(Cl)cc3)cc3cccc(c32)S1 (centres undefined)	-	?	.	.	.
CCNCc1cc(Cl)c(OCc2ccccc2)c(OCC)c1	-	?	-	?	-93
C/C=C/C1=CC(=O)C[C@H](c2ccc3c(c2)OCO3)C1	-	-	?	-	-61.0
CC(=O)Nc1nonc1-c1nnc(SCC(=O)N(C)c2ccccc2)n1C	-	-	-	-	.
CC(C)C(=O)Nc1cccc(C(F)(F)F)c1	.	.	-	-	.
COc1ccc(-c2cc3nc(C)cc(N)n3n2)cc1	10µM	-	?	-	-
COc1ccc(OC)c(-c2csc(NC(=O)Cc3ccc(F)cc3)n2)c1	-	?	-	-	-69
CCNC(=S)Nc1cc(-c2ccc(Cl)cc2)[nH]n1	-	?	-	-	-105
COc1ccccc1NC(=S)N(CCCN(C)C)Cc1cc2cc3c(cc2[nH]c1=O)OCO3	-	-	-	-	-
CCOc1cc2c3c(c1)C1(Nc4ccccc4S1)C(=O)N3C(C)(C)CC2C (centres undefined)	-	13µM	-	-	-
O=C(CSCc1ccccc1)N1CCN(Cc2ccc3c(c2)OCO3)CC1	-	-	-	-	?
CN(C)c1ccc(/C=C/c2ccnc3ccc(F)cc23)cc1	-	-	.	.	.
Cc1nn(CC2CC2)c(=O)n1-c1ccccc1	-	?	-	-	-53
Nc1cc(C(=O)O)c(N)c2c1C(=O)c1ccccc1C2=O	-	?	14µM	?	-
CCC(=O)NC(c1cc(Cl)c2cccnc2c1O)C1CC1 (centres undefined)	-	2µM	?	?	.
Cc1ccc2c(c1C)NC(=O)C21N2CCCC2C(C(=O)c2ccc3ccccc3c2)C12C(=O)Nc1ccccc12 (centres undefined)	-	15.8µM	-	.	?
COc1ccc(CNC(=O)CCc2c(C)nn(-c3ccc(N4CCCC4)nn3)c2C)c(OC)c1	-	-	.	.	.
CC(=O)c1cccc(NC(=O)c2cccc3c(-c4cccc(C(N)=O)c4)coc23)c1	-	-	?	32µM	-
Nc1c(I)cc(I)c(C(=O)N(CCC(=O)O)c2ccccc2)c1I	.	.	-	-	.
O=C(NC1(C(F)(F)F)NC(=O)N(CCc2ccccc2)C1=O)c1ccc(Cl)cc1 (centres undefined)	-	?	?	?	.
SMILES	HepG2 tox	TGFb inhibitor	S2 tox	ATXN2 expr inh	IL-1B inflam inh
COCCN(C)C(=O)c1cnn(-c2nccc(-c3cc(OC)ccc3OC)n2)c1C	.	.	-	.	.
CCN(CC)CCNC(=O)c1cnn(-c2ncc3c(n2)-c2ccc(OC)cc2CC3)c1C	.	.	-	.	.
CCCOC(=O)/C(=C\c1ccc([N+](=O)[O-])o1)NC(=O)c1ccccc1	-	?	?	-	-
CCc1nc2ccc(C(=O)NCCc3ccc(OC)c(OC)c3)cc2nc1CC	-	-	-	-	-
CCC(C)(C)c1ccc(OCCCC[n+]2ccc(C)cc2)c(C(C)(C)CC)c1	12.6µM	15.8µM	?	20µM	-95.1
O=C(Cn1nc(C(F)(F)F)c2c1CCCC2)Nc1cccc(Cl)c1	-	11µM	?	?	.
O=C(Nc1ccc(F)cc1)Nc1nnc(COc2ccccc2F)s1	-	?	-	.	-166
O=C(Nc1ccc(NC(=O)c2ccco2)cc1)c1ccc2c(c1)OCCO2	-	-	?	16µM	-
CCCc1cc(NCc2ccccn2)n2nc(C)c(-c3ccccc3)c2n1	-	?	?	10µM	-
CC(=O)C[n+]1cccc(Br)c1	-	-	.	.	.
CCOCCCNC(=O)c1cc2c(-c3ccc(Cl)cc3)nn(C)c2s1	-	-	?	?	-
Brc1ccc(CN2C3=NCCCN3c3ccccc32)cc1	-	-	-	-	-55
O=C(c1cccc(Cl)c1)N1CCC(=O)N([C@H](COCc2ccccc2)Cc2ccccc2)CC1	.	.	?	-	?
COC(=O)c1ccc(NC(=O)CSC2=NCCN2)cc1	-	?	-	-	-53.4
Cc1ccc(NC(=O)c2ccc(-n3cccn3)c([N+](=O)[O-])c2)cc1	-	-	-	-	-
Cc1csc2ncnc(N3CCN(C(=O)Nc4ccc(OC(F)(F)F)cc4)CC3)c12	-	?	-	.	-71
COc1cccc(/C=c2/[nH]c(=O)/c(=C\c3cccc(OC)c3OC)[nH]c2=O)c1OC	-	-	.	.	.
O=C(NCCCN1CCOCC1)C1CCN(S(=O)(=O)c2cccc(Cl)c2Cl)CC1	-	?	-	-	-
COC(=O)C1=C(C)N(Cc2ccccc2)C(=NCc2cccc(Cl)c2)N[C@H]1c1ccccc1	-	?	35µM	?	?
Cc1cc(N/N=C/c2cccc(Br)c2)nc2ccccc12	-	-	-	-	-
CSc1nc(NCCN(C)C)c2sc3nc(-c4ccco4)c4c(c3c2n1)CCC4	-	?	-	-	-101
Cc1ccc(C(=O)Nc2cccc(C(=O)O)c2)cc1	-	-	-	2.51µM	-
Cc1ccc(NC(=O)CSc2nc3ccccc3c3nc(CCn4cncc4C)nn23)c(C)c1	-	?	?	-	-
Clc1ccccc1OCCn1cnc2ccccc21	-	-	-	-	-
Cc1c(C(=O)N/N=C/c2ccc(O)c(Br)c2)sc(N)c1C#N	-	?	-	-	-96
CC(=O)O[C@@H]1[C@@H](O)[C@@H](O)[C@H](Oc2c(-c3ccc(O)cc3)oc3c(CC=C(C)C)c(O)cc(O)c3c2=O)O[C@H]1C	-	?	?	?	-
O=C(Nc1nc(-c2ccc3c(c2)OCO3)cs1)C1COc2ccccc2O1 (centres undefined)	-	?	-	-	-
O=C(COC(=O)CNC(=O)C1CCCCC1)NC1CC1	-	-	.	.	.
CCC(C)N=CC1=C(O)CC(c2ccccc2)CC1=O (centres undefined)	-	-	?	-	-
CCC(C)(C)c1ccc(OCCCC[n+]2cccc(C)c2C)c(C(C)(C)CC)c1	-	10µM	.	.	-93.1
